{"source": "PubChem BioAssay AID504329", "about": "(Southern Research Specialized Biocontainment Screening …, 2011)", "note": "In all, about 340,000 compounds went through this assay and about 1,000 (0.29%) were called active. A selection follows. Entries with a potency or affinity are not part of this list. A number with no mark means an inactive call. Rule as the data show it: inconclusive = inhibition above about 27% without an active follow-up result; inactive = below that.", "data": [{"test": "H1N1 influenza NS1A inhibitors, functional cell based assay (AID 504329)", "conditions": "percent inhibition, at 12.5 µM, stronger effect = higher value", "units": {"inhibition": "%"}, "values": [{"smiles": "CC(=O)Nc1ccc(S(=O)(=O)N2CCC3(CC2)OCCO3)cc1", "inhibition": 4.94}, {"smiles": "COC(=O)c1ccc(O)cc1", "inhibition": -1.72}, {"smiles": "COC(=O)c1ccc2c(c1)C(C)(C)C(/C=C/c1ccc(OC)c(OC)c1OC)=[N+]2C", "inhibition": 4.08}, {"smiles": "COC(=O)c1ccc2c(c1)C(=O)/C(=C/c1ccc(O)cc1)O2", "inhibition": -8.68}, {"smiles": "COC(=O)c1ccc2nc(C)c(C)nc2c1", "inhibition": -1.98}, {"smiles": "CNC(=O)c1c(C)noc1C", "inhibition": -6.29}, {"smiles": "Clc1ccc(SCc2cc(Cl)nc(-c3ccccc3)n2)cc1", "inhibition": 3.7}, {"smiles": "Clc1ccc(SCc2cc(N3CCOCC3)nc(-c3ccccn3)n2)cc1", "inhibition": -0.35}, {"smiles": "COc1ccccc1N/C=C(\\C#N)c1nc2ccccc2[nH]1", "inhibition": 10.7}, {"smiles": "Cc1cc(=O)[nH]c(N=N/C(=N/Nc2ccc(O)cc2)c2ccccc2)n1", "inhibition": 13.6}, {"smiles": "O=C(/C(=N\\Nc1ccc(Br)cc1)Sc1nnnn1-c1ccccc1)c1ccccc1", "inhibition": 4.24}, {"smiles": "COc1ccc(N/N=C(/N=Nc2nc(C)cc(=O)[nH]2)c2ccccc2)cc1", "inhibition": 26.3}, {"smiles": "C/C(=N\\Nc1ccc(C(=O)O)cc1)c1ccc(Br)cc1", "inhibition": -17.3}, {"smiles": "COc1ccc(S(=O)(=O)N2CCOC2CNC(=O)C(=O)NCCc2ccccc2)cc1OC", "note": "(stereo not given)", "inhibition": 2.48}, {"smiles": "Cc1ccc(C)n1-n1cnc2sc3c(c2c1=O)CCC3", "inhibition": 0.86}, {"smiles": "COc1ccccc1C(CNC(=O)c1ccc(S(=O)(=O)N2CCCCC2)cc1)N(C)C", "note": "(stereo not given)", "inhibition": -6.72}, {"smiles": "O=C(O)C(Cc1ccccc1)N=C(NS(=O)(=O)c1ccccc1)c1ccccc1", "note": "(stereo not given)", "inhibition": -1.07}, {"smiles": "Cc1ccc(C)c(S(=O)(=O)N2CCN(Cc3ccc(O)c4ncccc34)CC2)c1", "inhibition": -17.5}, {"smiles": "CCOC(=O)C1CCN(Cc2c(O)ccc3ccccc23)CC1", "inhibition": -4.79}, {"smiles": "CCOC(=O)C1CCN(Cc2ccc(OC)c(C)c2OC)CC1", "inhibition": 0.38}, {"smiles": "Cc1ccc(NCc2ccc(O)c3ncccc23)cc1C", "inhibition": -2.65}, {"smiles": "OC1(C#CCN2CCCC2)CCCCC1", "inhibition": -3.16}, {"smiles": "Cc1ccc(F)cc1NC(=O)CSc1nnc(CNC(=O)c2ccco2)n1C", "inhibition": -10.7}, {"smiles": "N#CC(C#N)=C1NC(N)=C(C#N)C(c2ccccc2)=C1C#N", "inhibition": -3.59}, {"smiles": "CCc1cccc(OCC(=O)N(C)CC(=O)Nc2cccc(F)c2)c1", "inhibition": -9.68}, {"smiles": "CCN1CCCc2cc(CN(CCN3CCOCC3)C(=O)Nc3ccc(C)c(C)c3)ccc21", "inhibition": 22.9}, {"smiles": "CCOc1ccc(NC(=O)N(CCN2CCOCC2)Cc2ccc3c(c2)CCCN3CC)cc1", "inhibition": 16.9}, {"smiles": "O=c1ccc(/C=C/c2ccccc2)nn1Cc1ccc(F)cc1", "inhibition": 1.19}, {"smiles": "Cn1c(C(=O)O)cc2cc(Oc3ccccc3)ccc21", "inhibition": -27.7}, {"smiles": "O=C1CCC(=O)N1OCCOc1ccccc1", "inhibition": 6.54}, {"smiles": "COc1ccc(/C=C/C(=O)OCC(=O)Nc2cccc(C(C)=O)c2)cc1", "inhibition": -8.13}, {"smiles": "O=[N+]([O-])c1ccc(Cl)cc1Sc1nc2ccccc2o1", "inhibition": 4.69}, {"smiles": "O=[N+]([O-])c1ccc(CSc2nc3ccccc3o2)cc1", "inhibition": 11.7}, {"smiles": "CCN(Cc1cnn(C)c1)C(=O)CC1C(=O)NCCN1Cc1cccc(OC)c1OC", "note": "(stereo not given)", "inhibition": -0.14}, {"smiles": "C[N+]1=C(/C=C/Nc2ccccc2Cl)C(C)(C)c2ccccc21", "inhibition": 3.87}, {"smiles": "C[N+]1=C(/C=C/Nc2ccccc2)C(C)(C)c2ccccc21", "inhibition": -0.67}, {"smiles": "O=c1c(-c2ccccc2)c(O)cc(-c2ccncc2)n1-c1ccc(Cl)cc1", "inhibition": 1.22}, {"smiles": "COc1cccc(OC)c1C(=O)Nc1sc2c(c1C(N)=O)CCN(Cc1ccccc1)C2", "inhibition": 0.91}, {"smiles": "O=[N+]([O-])c1ccc(C[n+]2cccc3c4ccccc4ccc32)cc1", "inhibition": -5.37}, {"smiles": "O=[N+]([O-])c1ccc(C[n+]2cccc3ccccc32)cc1", "inhibition": 2.93}, {"smiles": "O=C1C(NS(=O)(=O)c2cccs2)=C(N2CCN(c3cccc(Cl)c3)CC2)C(=O)c2ccccc21", "inhibition": 19.4}, {"smiles": "O=C1C(NS(=O)(=O)c2cccs2)=C(N2CCOCC2)C(=O)c2ccccc21", "inhibition": 10.6}, {"smiles": "O=C1C(NS(=O)(=O)c2cccs2)=C(N2CCN(Cc3ccccc3)CC2)C(=O)c2ccccc21", "inhibition": 13.7}, {"smiles": "CN1CCN(C2=C(NS(=O)(=O)c3cccs3)C(=O)c3ccccc3C2=O)CC1", "inhibition": -3.67}, {"smiles": "CCOC(=O)N1CCN(S(=O)(=O)N2CCCC(C(=O)NCc3ccc(OC)cc3)C2)CC1", "note": "(stereo not given)", "inhibition": -1.33}, {"smiles": "CCOC(=O)c1cnc2c(OC)cccc2c1N1CCN(c2ccccn2)CC1", "inhibition": 3.27}, {"smiles": "CC(=O)OCCc1c(C)nc2nc[nH]n2c1=O", "inhibition": -2.62}, {"smiles": "O=C(Cc1ccc(Cl)cc1)Nc1ccccc1C(=O)Nc1ccc(C(=O)O)cc1", "inhibition": 9.57}, {"smiles": "O=C1CCN(S(=O)(=O)c2ccccc2)CCN1CCOCc1ccc(Cl)cc1", "inhibition": -21.7}, {"smiles": "Cc1ccc(S(=O)(=O)NC(=O)Nc2ccc(F)cc2)cc1", "inhibition": -6.14}, {"smiles": "Cc1ccc(S(=O)(=O)NC(=O)Nc2ccccc2)cc1", "inhibition": -7.51}, {"smiles": "O=C(CCc1nnc(Cc2ccc(-c3ccccc3)cc2)o1)NCC1CC1", "inhibition": -11.2}, {"smiles": "COc1ccc(CCN2CC(C(=O)Nc3ccccc3F)CC2=O)cc1OC", "note": "(stereo not given)", "inhibition": -13.5}, {"smiles": "O=C(NCCCn1ccnc1)C(=O)NCC1OCCN1S(=O)(=O)c1ccc(Cl)cc1", "note": "(stereo not given)", "inhibition": 13.8}, {"smiles": "O=C(NCCCn1ccnc1)C(=O)NCC1OCCN1S(=O)(=O)c1ccc(F)cc1", "note": "(stereo not given)", "inhibition": 19.7}, {"smiles": "Cc1ccc(/C=C/C(=O)NC(C)c2ccccc2)cc1", "note": "(stereo not given)", "inhibition": 2.36}, {"smiles": "O=C(CSCc1ccc([N+](=O)[O-])cc1)Nc1ccccc1C(=O)O", "inhibition": -16.2}, {"smiles": "COc1cc([N+](=O)[O-])c(N2CCOCC2)c([N+](=O)[O-])c1OC", "inhibition": 3.06}, {"smiles": "O=[N+]([O-])c1cc(Cl)ccc1N1CCOCC1", "inhibition": 6.25}, {"smiles": "Cc1cccc(OC(=O)n2c(=S)oc3cc(Cl)ccc32)c1", "inhibition": 1.29}, {"smiles": "CC(C)[C@H](NC(=O)C1CCN(C(=O)[C@@H]2CCCN2)CC1)C(=O)NCc1ccc(F)cc1", "inhibition": -5.22}, {"smiles": "Cc1ccc(C(=O)NC(=S)/C=C2\\N(C)c3ccccc3C2(C)C)cc1", "inhibition": 5.06}, {"smiles": "COc1ccccc1C(=O)NC(=S)/C=C1/N(C)c2ccccc2C1(C)C", "inhibition": 22.9}, {"smiles": "O=C(COc1cccc(NC(=O)c2cccs2)c1)c1ccc(F)cc1", "inhibition": -6.64}, {"smiles": "COc1ccccc1C(=O)NNC(=S)NC(=O)c1cccs1", "inhibition": 8.16}, {"smiles": "Cc1ccccc1C(=O)NNC(=S)NC(=O)c1cccs1", "inhibition": -2.01}, {"smiles": "O=C(NC(=S)NNC(=O)c1cc2ccccc2cc1O)c1ccco1", "inhibition": 12.9}, {"smiles": "Cc1onc(-c2ccccc2)c1C(=O)NC(=S)NNC(=O)c1ccc(O)cc1", "inhibition": 22}, {"smiles": "O=C(NNC(=O)c1ccccc1O)c1ccco1", "inhibition": -15.8}, {"smiles": "Cc1onc(-c2ccccc2)c1C(=O)NC(=S)NNC(=O)c1ccccc1O", "inhibition": 20.2}, {"smiles": "COc1ccc(C(=O)NC(=S)NNC(=O)c2ccccc2O)cc1", "inhibition": 0.2}, {"smiles": "O=C(NC(=S)NNC(=O)c1ccco1)c1ccc(F)cc1", "inhibition": 9.62}, {"smiles": "O=C(c1ccc([N+](=O)[O-])cc1)N(c1ccccn1)c1ccccn1", "inhibition": 2.4}, {"smiles": "Cc1ccc(NC(=O)c2cccc(NC(=O)/C=C/c3ccco3)c2)cc1C", "inhibition": -4.7}, {"smiles": "Cc1cccc(-c2ccc3ncnc(NCc4cccs4)c3c2)c1", "inhibition": -11}, {"smiles": "O=C(O)c1cc2ccccc2n1-c1ccccc1", "inhibition": 16.9}, {"smiles": "CN(C)N=C1c2cc(S(=O)(=O)N3CCOCC3)ccc2-c2ccc(S(=O)(=O)N3CCOCC3)cc21", "inhibition": 19.5}, {"smiles": "O=C(CCN1C(=O)/C(=C/c2ccccc2Cl)SC1=S)Nc1cccnc1", "inhibition": -1.44}, {"smiles": "O=C(CCN1C(=O)c2ccccc2S1(=O)=O)N1CCN(c2ccccc2F)CC1", "inhibition": -1.99}, {"smiles": "Cc1ccccc1C(=O)NNC(=S)NC(=O)c1ccccc1", "inhibition": -4.23}, {"smiles": "O=C(NNC(=S)NC(=O)c1ccccc1)c1cccc([N+](=O)[O-])c1", "inhibition": -20.7}, {"smiles": "O=C(NNC(=S)NC(=O)c1ccccc1)c1cccnc1", "inhibition": 4.4}, {"smiles": "Cc1ccc(C(=O)NC(=S)NNC(=O)c2ccccc2O)cc1", "inhibition": 34.2}, {"smiles": "O=C(NC(=S)NNC(=O)c1ccccc1O)c1ccc([N+](=O)[O-])cc1", "inhibition": 1.41}, {"smiles": "Cc1ccccc1C(=O)NNC(=S)NC(=O)c1cccnc1", "inhibition": 2.35}, {"smiles": "Cc1ccc(-n2c(CNc3ccc(F)cc3)nnc2SCC(N)=O)cc1", "inhibition": 6.65}, {"smiles": "Cc1cccc(NS(=O)(=O)c2cccc(C(=O)N3CCN(C/C=C/c4ccccc4)CC3)c2)c1", "inhibition": -7.79}, {"smiles": "CCN(c1ccccc1)S(=O)(=O)c1ccc2c(c1)CCCN2C(C)=O", "inhibition": 5.4}, {"smiles": "CC(=O)CCCC(NS(=O)(=O)CCC(Cl)(Cl)Cl)c1ccccc1", "note": "(stereo not given)", "inhibition": 1.88}, {"smiles": "Oc1ccccc1C=NCCN=Cc1ccccc1O", "inhibition": 18.6}, {"smiles": "Oc1ccccc1C=NCCCCCCN=Cc1ccccc1O", "inhibition": -8.96}, {"smiles": "COc1cccc(CN(C)C(=O)c2ccc(OCC(=O)N3CCOCC3)c(OC)c2)c1", "inhibition": -6.73}, {"smiles": "COc1ccccc1OCc1nc2ccccc2[nH]1", "inhibition": 1.78}, {"smiles": "CCOC(=O)c1nc(Nc2ccc(Nc3ccccc3)cc2)c2ccccc2n1", "inhibition": 10.9}, {"smiles": "CCOC(=O)c1nc(Nc2ccc(N3CCOCC3)cc2)c2ccccc2n1", "inhibition": -12.1}]}]}
